The values below come from PubChem BioAssay (Tox21).

The target of assay [1] is Cytochrome P450 2D6 (Homo sapiens) (UniProt P10635). Put plainly: Cytochrome P450 Family 2 Subfamily D Member 6 (CYP2D6) small molecule antagonists: luciferase reporter qHTS assay (AID 1671196). Further: nearly all actives have a fitted effect of over 50% in size. Further: potency means the concentration at half of the fitted maximal effect. In outline:
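Inhibition of CYP2D6 was gauged by loss of luminescence, since light produced tracks the luciferin generated from a proluciferin substrate. A 10 min room-temperature preincubation preceded 1 h NADPH-supported turnover.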

In assay [2] the target is Cytochrome P450 2C19 (Homo sapiens) (UniProt P33261). The assay can be described thus: Cytochrome P450 Family 2 Subfamily C Member 19 (CYP2C19) small molecule antagonists: luciferase reporter qHTS assay (AID 1671197). Further: nearly all actives have a fitted effect of over 65% in size. Further: potency means the concentration at half of the fitted maximal effect. A digest of the protocol: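 Inhibition of CYP2C19 was scored from loss of luminescence in a P450-Glo proluciferin substrate assay, NADPH-started and run 1 h at 37C, with ketoconazole as positive control.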
A general note: A reporter such as luciferase makes a cellular process visible.

Assay [3] addresses Cytochrome P450 2C9 (Homo sapiens) (UniProt P11712). The assay can be described thus: Cytochrome P450 Family 2 Subfamily C Member 9 (CYP2C9) small molecule antagonists: luciferase reporter qHTS assay (AID 1671198). Further: nearly all actives have a fitted effect of over 50% in size. Further: potency means the concentration at half of the fitted maximal effect. In outline: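 Enzyme-substrate mix preincubated with compound 10 min at room temperature; reaction started with NADPH regeneration solution, 1 h 37C. Luminescent luciferin product read after 20 min detection reagent.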

In assay [4] the target is Cytochrome P450 1A2 (Homo sapiens) (UniProt P05177). The assay can be described thus: Cytochrome P450 Family 1 Subfamily A Member 2 (CYP1A2) small molecule antagonists: luciferase reporter qHTS assay (AID 1671199). Further: nearly all actives have a fitted effect of over 50% in size. Further: potency means the concentration at half of the fitted maximal effect. A digest of the protocol: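 Signal from luciferin formed by CYP1A2 from a proluciferin substrate is read as luminescence, expressed in relative luminescence units. Compounds sit with enzyme 10 min, NADPH-driven reaction runs 1 h, all at room temperature.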

Assay [5] deals with Voltage-gated inwardly rectifying potassium channel KCNH2 (Homo sapiens) (UniProt Q12809). Put plainly: Human Ether-a-go-go-Related Gene (hERG) channel small molecule antagonists: fluorescence cell-based qHTS assay (AID 1671200). Further: nearly all actives have a fitted effect of over 50% in size. Further: potency means the concentration at half of the fitted maximal effect. In outline: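 hERG-U2OS cells plated overnight at 37 C, loaded with FluxOR II dye 1 h at RT in dark; after 10 min, thallium stimulus added. Fluorescence (480/540 nm) read kinetically for 2 min at 1 s intervals.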
(In general: The hERG channel carries a current that helps repolarise heart muscle cells.)

The target of assay [6] is Cytochrome P450 3A4 (Homo sapiens) (UniProt P08684). The assay can be described thus: Cytochrome P450 Family 3 Subfamily A Member 4 (CYP3A4) small molecule antagonists: luciferase reporter qHTS assay (AID 1671201). In outline:
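P450-Glo CYP3A4 luminescent assay: compounds preincubated 10 min at room temperature with enzyme and proluciferin substrate, NADPH regeneration added, 1 h room-temperature reaction, stopped with luciferin detection reagent; luminescence read after 20 min. Ketoconazole positive control.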

Results filed as inconclusive are left out. The source made the active and inactive calls. The call rests on the fitted dose curve; in most records, active means well fitted curve in the direction sought with a large enough effect in the repeat runs; inconclusive means weak or mixed curves; inactive means no such curve, though single readings can be large; an effect the other way counts as inactive or inconclusive.

Cytochrome P450 2C19 (Homo sapiens), sequence (P33261 whole entry, looked up): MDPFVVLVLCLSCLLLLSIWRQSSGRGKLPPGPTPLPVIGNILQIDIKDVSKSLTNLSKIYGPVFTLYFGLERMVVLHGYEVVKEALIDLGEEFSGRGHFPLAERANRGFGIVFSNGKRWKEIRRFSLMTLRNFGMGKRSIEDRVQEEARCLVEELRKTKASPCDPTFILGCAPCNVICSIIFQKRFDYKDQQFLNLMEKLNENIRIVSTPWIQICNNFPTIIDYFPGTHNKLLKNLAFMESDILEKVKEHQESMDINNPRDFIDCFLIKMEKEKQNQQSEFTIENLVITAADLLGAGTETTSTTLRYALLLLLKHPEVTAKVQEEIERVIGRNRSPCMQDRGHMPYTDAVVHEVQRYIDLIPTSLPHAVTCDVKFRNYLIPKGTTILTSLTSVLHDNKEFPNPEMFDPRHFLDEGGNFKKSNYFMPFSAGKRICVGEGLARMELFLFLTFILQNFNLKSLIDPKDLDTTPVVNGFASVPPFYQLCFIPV
Cytochrome P450 1A2 (Homo sapiens), sequence (P05177 whole entry, looked up): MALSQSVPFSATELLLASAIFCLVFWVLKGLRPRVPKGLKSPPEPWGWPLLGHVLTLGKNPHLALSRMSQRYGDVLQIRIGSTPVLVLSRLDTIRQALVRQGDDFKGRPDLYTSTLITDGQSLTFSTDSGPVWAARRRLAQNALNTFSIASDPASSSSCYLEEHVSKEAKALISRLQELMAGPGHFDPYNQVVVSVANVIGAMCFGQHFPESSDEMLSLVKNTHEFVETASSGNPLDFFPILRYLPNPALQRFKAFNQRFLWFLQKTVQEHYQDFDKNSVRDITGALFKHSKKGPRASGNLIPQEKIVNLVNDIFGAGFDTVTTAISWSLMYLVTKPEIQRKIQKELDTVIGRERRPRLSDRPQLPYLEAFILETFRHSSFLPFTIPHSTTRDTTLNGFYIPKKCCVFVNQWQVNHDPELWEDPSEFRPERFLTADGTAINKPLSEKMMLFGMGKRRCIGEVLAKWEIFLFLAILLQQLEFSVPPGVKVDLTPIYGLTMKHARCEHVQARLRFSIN
Cytochrome P450 3A4 (Homo sapiens), sequence (P08684 whole entry, looked up): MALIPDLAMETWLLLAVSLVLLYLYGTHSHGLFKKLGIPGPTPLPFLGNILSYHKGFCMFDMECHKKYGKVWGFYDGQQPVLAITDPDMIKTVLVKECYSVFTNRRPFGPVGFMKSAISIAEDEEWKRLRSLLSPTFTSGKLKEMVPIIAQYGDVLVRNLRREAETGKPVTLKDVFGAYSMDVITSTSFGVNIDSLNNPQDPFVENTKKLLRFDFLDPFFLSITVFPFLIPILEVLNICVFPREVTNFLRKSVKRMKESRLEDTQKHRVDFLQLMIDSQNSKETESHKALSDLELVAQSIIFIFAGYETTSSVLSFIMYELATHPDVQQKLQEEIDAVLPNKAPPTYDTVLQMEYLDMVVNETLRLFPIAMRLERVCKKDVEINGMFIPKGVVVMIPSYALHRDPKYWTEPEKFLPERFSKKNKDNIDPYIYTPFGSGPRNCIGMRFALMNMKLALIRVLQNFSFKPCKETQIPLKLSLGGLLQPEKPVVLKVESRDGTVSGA
Cytochrome P450 2C9 (Homo sapiens), sequence (P11712 whole entry, looked up): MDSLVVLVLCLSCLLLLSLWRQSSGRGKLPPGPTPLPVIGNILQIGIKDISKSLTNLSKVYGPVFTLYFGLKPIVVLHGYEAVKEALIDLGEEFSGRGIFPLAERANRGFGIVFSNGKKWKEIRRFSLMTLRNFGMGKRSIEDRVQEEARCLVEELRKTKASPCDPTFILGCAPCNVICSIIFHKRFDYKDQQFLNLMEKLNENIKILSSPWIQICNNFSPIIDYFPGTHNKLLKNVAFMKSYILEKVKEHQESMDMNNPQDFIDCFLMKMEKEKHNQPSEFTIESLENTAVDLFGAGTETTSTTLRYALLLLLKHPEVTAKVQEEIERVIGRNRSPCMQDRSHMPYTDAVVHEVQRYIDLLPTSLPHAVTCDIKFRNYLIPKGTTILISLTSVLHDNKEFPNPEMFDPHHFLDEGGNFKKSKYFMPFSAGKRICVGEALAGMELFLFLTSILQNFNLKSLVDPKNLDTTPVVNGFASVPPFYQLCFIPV
Cytochrome P450 2D6 (Homo sapiens), sequence (P10635 whole entry, looked up): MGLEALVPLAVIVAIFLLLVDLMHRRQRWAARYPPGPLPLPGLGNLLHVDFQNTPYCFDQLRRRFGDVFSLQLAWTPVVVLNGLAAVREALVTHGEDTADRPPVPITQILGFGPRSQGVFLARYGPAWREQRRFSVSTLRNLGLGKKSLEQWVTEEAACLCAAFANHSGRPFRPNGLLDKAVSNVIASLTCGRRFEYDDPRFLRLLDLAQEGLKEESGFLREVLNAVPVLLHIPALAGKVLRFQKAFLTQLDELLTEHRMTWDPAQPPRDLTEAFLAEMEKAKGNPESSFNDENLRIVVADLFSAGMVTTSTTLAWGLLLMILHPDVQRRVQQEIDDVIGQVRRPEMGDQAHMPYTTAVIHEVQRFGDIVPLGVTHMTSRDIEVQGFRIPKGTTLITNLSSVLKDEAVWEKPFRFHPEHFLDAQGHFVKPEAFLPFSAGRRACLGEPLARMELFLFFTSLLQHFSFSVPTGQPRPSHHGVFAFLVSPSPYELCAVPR
Voltage-gated inwardly rectifying potassium channel KCNH2 (Homo sapiens), sequence (Q12809 whole entry, looked up): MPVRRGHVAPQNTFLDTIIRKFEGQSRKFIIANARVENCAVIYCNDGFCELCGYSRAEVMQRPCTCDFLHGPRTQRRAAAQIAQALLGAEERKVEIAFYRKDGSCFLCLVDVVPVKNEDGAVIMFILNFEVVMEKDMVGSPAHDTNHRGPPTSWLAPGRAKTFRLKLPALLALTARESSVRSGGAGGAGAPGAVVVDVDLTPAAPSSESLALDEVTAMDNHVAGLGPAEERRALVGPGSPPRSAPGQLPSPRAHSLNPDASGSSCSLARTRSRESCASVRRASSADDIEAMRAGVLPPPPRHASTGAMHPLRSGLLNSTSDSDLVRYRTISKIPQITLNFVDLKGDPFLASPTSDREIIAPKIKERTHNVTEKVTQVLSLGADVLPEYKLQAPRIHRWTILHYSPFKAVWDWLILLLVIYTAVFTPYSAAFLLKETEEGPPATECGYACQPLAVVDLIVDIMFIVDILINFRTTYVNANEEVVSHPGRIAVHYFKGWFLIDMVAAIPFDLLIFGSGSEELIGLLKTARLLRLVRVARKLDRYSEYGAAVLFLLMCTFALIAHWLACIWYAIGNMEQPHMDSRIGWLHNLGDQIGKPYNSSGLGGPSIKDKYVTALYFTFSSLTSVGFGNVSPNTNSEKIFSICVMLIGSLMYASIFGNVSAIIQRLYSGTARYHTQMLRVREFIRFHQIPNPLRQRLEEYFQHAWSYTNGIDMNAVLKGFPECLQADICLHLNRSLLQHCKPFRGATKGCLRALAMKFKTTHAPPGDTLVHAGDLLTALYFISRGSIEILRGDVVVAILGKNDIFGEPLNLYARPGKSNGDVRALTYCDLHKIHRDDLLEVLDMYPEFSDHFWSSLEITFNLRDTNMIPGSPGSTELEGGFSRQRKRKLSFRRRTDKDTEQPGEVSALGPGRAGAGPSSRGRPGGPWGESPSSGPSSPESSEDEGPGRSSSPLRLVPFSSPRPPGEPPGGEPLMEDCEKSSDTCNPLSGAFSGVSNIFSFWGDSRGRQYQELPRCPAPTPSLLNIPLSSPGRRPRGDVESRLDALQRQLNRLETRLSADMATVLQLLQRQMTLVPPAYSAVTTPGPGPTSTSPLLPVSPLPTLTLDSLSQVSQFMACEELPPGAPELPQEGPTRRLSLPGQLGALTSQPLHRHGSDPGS

`NS(=O)(=O)c1cc(C(=O)NN2C[C@H]3[C@H]4CCC(C4)[C@H]3C2)ccc1Cl`: the Potency result in assay [1], in assay [2], in assay [3], in assay [4] and in assay [5] was “inactive” in each case.
With `O=c1cc(CO)occ1O`, the Potency result in assay [1], in assay [2], in assay [3], in assay [4], in assay [5] and in assay [6] was “inactive” in each case.
For the molecule `CN(C)CCCSc1ccccc1NC(=O)/C=C/c1ccccc1`, the values for the Potency in assay [1] and in assay [2] were 0.389 µM (active) and 38.9 µM (active), respectively. Also, the Potency result in assay [3], in assay [4], in assay [5] and in assay [6] was “inactive” throughout.
Turning to `CC(C)(CC(=O)O)C(=O)O`, the Potency result in assay [1], in assay [3], in assay [5] and in assay [6] was “inactive” in each case. For the same molecule, the results for the Potency in assay [2] and in assay [4] were 70.3 µM (active) and 12.5 µM (active), respectively.
As to `CCCCCCOC(=O)CCCCC(=O)OCCCCCC`, the Potency entry in assay [1], in assay [2], in assay [4], in assay [5] and in assay [6] was “inactive” throughout. For the same molecule, the Potency in assay [3] is 31.7 µM (active).
For `COC(=O)CC(C)=O`, the Potency entry in assay [1], in assay [2], in assay [3], in assay [4], in assay [5] and in assay [6] was “inactive” each time.
With `NS(=O)(=O)c1ccccc1Cl`, the Potency result in assay [1], in assay [2], in assay [3], in assay [4], in assay [5] and in assay [6] was “inactive” throughout.
For `CC(C)(C)c1nnc(NS(=O)(=O)c2ccccc2)s1`, the Potency result in assay [1], in assay [2], in assay [4], in assay [5] and in assay [6] was “inactive” in each case. Moreover, the Potency in assay [3] was 27.5 µM (active).
With `COc1c(N2C[C@@H]3CCCN[C@@H]3C2)c(F)cc2c(=O)c(C(=O)O)cn(C3CC3)c12`, the Potency entry in assay [1], in assay [2], in assay [3], in assay [4], in assay [5] and in assay [6] was “inactive” each time.
In the case of `N=c1nc(N2CCCCC2)cc(N)n1O`, the Potency in assay [1] was 21.9 µM (active). Besides, the Potency entry in assay [2], in assay [3], in assay [4], in assay [5] and in assay [6] was “inactive” in each case.
Turning to `CCS(=O)(=O)c1ccc(OC)c(C(=O)OC)c1`, the Potency result in assay [1], in assay [2], in assay [3], in assay [4], in assay [5] and in assay [6] was “inactive” in each case.
Regarding `O=C(CCCN1CCN(c2ccccn2)CC1)c1ccc(F)cc1`, the Potency in assay [1] was 11 µM (active); in assay [2] it was 34.7 µM (active); in assay [3], 7.76 µM (active); in assay [5], 6.74 µM (active). Also, the Potency entry in assay [4] and in assay [6] was “inactive” each time.
On to `O=c1n(CCO)c(=O)n(CCO)c(=O)n1CCO`, for which the Potency entry in assay [1], in assay [2], in assay [3], in assay [4], in assay [5] and in assay [6] was “inactive” in each case.
As for `CC(C(=O)O)c1ccc(CC2CCCC2=O)cc1` (stereo not drawn), the Potency result in assay [1], in assay [2], in assay [3], in assay [4], in assay [5] and in assay [6] was “inactive” each time.
`CCC(C)C1CCCCC1=O` (stereo not drawn): the Potency entry in assay [1], in assay [2], in assay [3], in assay [4], in assay [5] and in assay [6] was “inactive” in each case.
For `COCCCOCCCOC`, the Potency result in assay [1], in assay [2], in assay [3], in assay [4], in assay [5] and in assay [6] was “inactive” each time.
Take `OC[C@]1(O)OC[C@@H](O)[C@H](O)[C@@H]1O`: the Potency entry in assay [1], in assay [2], in assay [3], in assay [4], in assay [5] and in assay [6] was “inactive” throughout.
As for `Cc1[nH]c(=O)c(C#N)cc1-c1ccc2nccn2c1`, the Potency result in assay [1], in assay [2], in assay [3], in assay [4], in assay [5] and in assay [6] was “inactive” each time.
For `CCCCOCCOCCOCCCC`, the Potency entry in assay [1], in assay [2], in assay [3], in assay [4], in assay [5] and in assay [6] was “inactive” throughout.
`COc1ccc2c(c1)CCCC2=O`: the Potency entry in assay [1], in assay [2], in assay [3], in assay [5] and in assay [6] was “inactive” throughout. In addition, the Potency in assay [4] is 13.8 µM (active).
For the molecule `NC(=O)c1ccc(N)cc1`, the Potency entry in assay [1], in assay [2], in assay [3], in assay [4], in assay [5] and in assay [6] was “inactive” in each case.
In the case of `C=C(C)CS(=O)(=O)O`, the Potency entry in assay [1], in assay [2], in assay [3], in assay [5] and in assay [6] was “inactive” each time. In assay [4], the Potency was 35.6 µM (active).
Take `CN1CCC(=C2c3ccccc3CC(=O)c3sccc32)CC1`: the Potency is 2.45 µM (active) in assay [1] and 34.7 µM (active) in assay [2]. For the same molecule, the Potency entry in assay [3], in assay [4], in assay [5] and in assay [6] was “inactive” in each case.
Turning to `C1CN(CCOCCN2CCOCC2)CCO1`, the Potency entry in assay [1], in assay [2], in assay [3], in assay [4], in assay [5] and in assay [6] was “inactive” each time.
As to `Cc1c(NC(C)C)c(=O)n(-c2ccccc2)n1C`, the Potency entry in assay [1], in assay [2], in assay [3], in assay [5] and in assay [6] was “inactive” throughout. For the same molecule, the Potency in assay [4] is 28.8 µM (active).
In the case of `CC(C)(O)C#CC(C)(C)O`, the Potency result in assay [1], in assay [2], in assay [3], in assay [4], in assay [5] and in assay [6] was “inactive” each time.
With `Nc1cc(=O)[nH]c(N)n1`, the Potency result in assay [1], in assay [2], in assay [3], in assay [4], in assay [5] and in assay [6] was “inactive” each time.
With `CCOC(=O)C(=O)OCC`, the Potency in assay [1] is 31.7 µM (active). Further, the Potency entry in assay [2], in assay [3], in assay [4], in assay [5] and in assay [6] was “inactive” each time.
As for `CO[Si](CCCOCC1CO1)(OC)OC` (stereo not drawn), the Potency entry in assay [1], in assay [2], in assay [3], in assay [4], in assay [5] and in assay [6] was “inactive” throughout.
